Laboratory results: PubChem BioAssay (EPA / NIEHS)
Results filed as inconclusive are left out. Active and inactive are the calls of the source. How the source made its calls, unless noted: active means hit-call score of the fitted dose curve at least 0.9, where 1 is the maximum; inconclusive means response in the unintended direction; inactive means score below 0.9.

Experiment: CCTE_Mundy_HCI_hNP1_Pro_ResponderAvgInten: CCTE's Proliferation Assay in human neuroprogenitor cells, Mundy Lab (AID 2284224);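 further: human neural progenitor cells hNP1 derived from WA09 embryonic stem cells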
Procedure, shortened: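 Human neuroprogenitors (hNP1, WA09 lineage) receive test chemical after 40 to 44 hours of attachment. A four-hour BrdU pulse begins twenty hours later, followed by fixation and high content imaging; signal is referenced to DMSO controls.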
With `COP(=S)(OC)SCN1C(=O)c2ccccc2C1=O` the outcome was “inactive”.
With `ClC1=C(Cl)C2(Cl)C3C(Cl)C=CC3C1(Cl)C2(Cl)Cl` (centres undefined) the AC50 was 13400 nM (active).
With `CC(C)COC(=O)c1ccccc1C(=O)OCC(C)C` the outcome was “inactive”.
In the case of `COC(=O)Nc1nc2ccccc2[nH]1`, the outcome is reported as “inactive”.
With `OCCOCCO` the outcome was “inactive”.
For `CC(C)(C)C(O)(CCc1ccc(Cl)cc1)Cn1cncn1` (centres undefined), the outcome was “inactive”.
For `CCCCOC(=O)c1ccccc1C(=O)OCc1ccccc1`, the outcome was “inactive”.
With `CCC[CH2][Sn]([Cl])([CH2]CCC)[CH2]CCC` the AC50 was 188 nM (active).

Experiment: UKN2_HCS_IMR90_cell_viability: Viability Assessment in the University of Konstanz (UKN) Leist Lab Neural Crest Cell Migration Assay in human induced IMR90 Pluripotent Stem Cells (UKN2) (AID 2284233; active means hit-call score of the fitted dose curve at least 0.9, where 1 is the maximum; inactive means score below 0.9;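 further: viability of neural crest cells differentiated from IMR90 iPSC measured by calcein-AM fluorescence imaging; cells exposed to compound for 24 h after a 24 h migration phase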)
Procedure, shortened: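 iPSC-derived (IMR90) neural crest cells seeded around silicone stoppers on PLO/laminin/fibronectin; after 24 h migration in N2-S with EGF/FGF, chemical added for 24 h. Calcein-AM/Hoechst stained 30 min, high-content imaged; bidirectional fit versus DMSO.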
For `COP(=S)(OC)SCN1C(=O)c2ccccc2C1=O`, the outcome was “inactive”.
With `CC(C)COC(=O)c1ccccc1C(=O)OCC(C)C` the outcome was “inactive”.
For `CNC(=O)Oc1cccc2c1OC(C)(C)C2`, the outcome was “inactive”.
In the case of `COC(=O)Nc1nc2ccccc2[nH]1`, the outcome is reported as “inactive”.
For `CCCCOC(=O)c1ccccc1C(=O)OCc1ccccc1`, the outcome was “inactive”.
For `CCC[CH2][Sn]([Cl])([CH2]CCC)[CH2]CCC`, the AC50 was 344 nM (active).
